13 compounds from PubChem BioAssay (NCATS) can be followed below.

Results filed as inconclusive are left out. Unmarked numbers belong to inactive results. Activity calls are given as the source filed them. Calls follow the shape of the dose curve; as a rule, active = well fitted curve in the direction sought with a large enough effect in the signal ratio, with a control signal flat (not every such curve was filed as active); inconclusive = small, poorly fitted or top-dose-only effect, or effect the other way, or a change in a side signal; inactive = no such curve, though single readings can be large or run the other way; the % refers to the signal ratio.

Chain of Peroxisome proliferator-activated receptor gamma (Homo sapiens) (P37231 whole entry, looked up): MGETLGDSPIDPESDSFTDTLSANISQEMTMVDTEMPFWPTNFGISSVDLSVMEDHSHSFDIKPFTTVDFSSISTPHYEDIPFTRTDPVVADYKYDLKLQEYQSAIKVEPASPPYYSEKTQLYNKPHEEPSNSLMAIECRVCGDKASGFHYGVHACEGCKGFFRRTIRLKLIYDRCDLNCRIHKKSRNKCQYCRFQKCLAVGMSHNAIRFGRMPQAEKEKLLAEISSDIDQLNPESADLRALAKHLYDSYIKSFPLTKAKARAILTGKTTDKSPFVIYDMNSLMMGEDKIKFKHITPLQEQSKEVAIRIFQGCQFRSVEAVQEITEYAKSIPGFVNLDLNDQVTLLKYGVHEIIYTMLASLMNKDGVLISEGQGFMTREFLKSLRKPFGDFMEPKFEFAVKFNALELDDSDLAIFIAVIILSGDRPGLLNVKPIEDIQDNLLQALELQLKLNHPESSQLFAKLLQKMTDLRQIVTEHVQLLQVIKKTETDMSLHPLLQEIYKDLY

This assay concerns the target Peroxisome proliferator-activated receptor gamma (Homo sapiens) (UniProt P37231). The experiment in a line: qHTS assay for small molecule agonists of peroxisome proliferator-activated receptor gamma signaling (AID 588536). The following applies: HEK293 PPARg-UAS-bla, beta-lactamase ratio, 16 h, percent of rosiglitazone response, DMSO as zero; series mostly up to 76.7 µM; activation: at the top concentration. From the text:
NIH Chemical Genomics Center [NCGC] U.S. Environmental Protection Agency [EPA] National Institutes of Environmental Health Sciences [NIEHS] National Toxicology Program [NTP] NCGC Assay Overview The Peroxisome proliferator-activated receptors (PPARs) are lipid-activated transcription factors of the nuclear receptor superfamily with three distinct subtypes namely PPAR alpha, PPAR delta (also called PPAR beta) and PPAR gamma. All these subtypes heterodimerizes with Retinoid X receptor (RXR) and these heterodimers regulate transcription of various genes. PPAR-gamma (glitazone receptor) agonists have been used in the treatment of type 2 diabetes and dyslipidaemia. It is involved in the regulation of glucose and lipid metabolism. PPAR-gamma activates certain genes like Paraoxonase 1 which is responsible for hydrolyzing organophosphates. PPAR-gamma agonists may also be therapeutically important in the treatment of coronary artery disease, obesity and cancer and atherosclerosis.
NCGC Assay Protocol Summary Using a beta-lactamase reporter-gene under control of Peroxisome Proliferator-Activated-gamma (PPAR-gamma) response element, a cell-based assay [GeneBLAzer PPAR-gamma-UAS-bla assay developed by Invitrogen] was used to measure PPAR-gamma ligands signaling. GeneBLAzer PPAR-gamma-UAS-bla-HEK293 cells were used with assay medium containing 1% charcoal/dextran treated FBS. The assay was performed in clear bottom black Greiner 1536-well plates. Rosiglitazone was used in the screen as the positive control. Library compounds were measured for their ability to stimulate the reporter gene activity. Compounds were screened in a titration series in 1536-well format. The fluorescence intensity (405 nm excitation, 460/530 nm emission) was measured using an EnVision plate reader. Data was normalized relative to Rosiglitazone control (2 uM, 100%), and DMSO only wells (basal, 0%). Concentration-response titration points for each compound were fitted to the Hill equation yielding concentrations of half-maximal stimulation (EC50) and maximal response (efficacy) values. qHTS protocol for PPAR-gamma beta-lactamase assay in agonist mode [Step] [Parameter] [Value] [Description] 1. Reagent; 6 uL; 3000 cells/well 2. Incubation; 37 C for 6 - 6.5 hrs 3. Compounds; 23 nL; 0.59 nM to 92 uM 4. Controls (Rosiglitazone); 23 nL, - One column with dose response, start 19 uM, 1:3 dilutions in duplicates - Final concentrations of 2 uM and 0.5 uM in two columns 5. Incubation; 37 C for 16 hrs 6. Detection reagent; 1 uL of CCF4-dye 7. Incubation; RT for 2 hrs 8. Detection; Fluorescence; Envision plate reader
(In general: qHTS replaces the single test concentration by a dilution series.)
Consider `CC(=O)Oc1ccccc1C(=O)O`, for which the result was inactive. For the compound `NS(=O)(=O)c1cc2c(cc1Cl)NC=NS2(=O)=O`, the “activation” value is -0.952%.

`CCCC(CCC)C(=O)O`: the result was inactive.

For `O=C1CCC(N2C(=O)c3ccccc3C2=O)C(=O)N1` (stereo not drawn), the “activation” value is -3.42%. Regarding `Cn1cnc([N+](=O)[O-])c1Sc1ncnc2nc[nH]c12`, the outcome was inactive. With `Cc1ccccc1C(OCCN(C)C)c1ccccc1` (stereo not drawn), the “activation” value was -11.5%. On the same count and under the same terms, the result for `C[C@]12CCC(=O)C=C1CC[C@@H]1[C@@H]2[C@@H](O)C[C@@]2(C)[C@H]1CC[C@]2(O)C(=O)CO` reads 0.571%; that for `O=c1[nH]cnc2[nH]ncc12`, 2.87%; that for `NC(N)=NC(=O)c1nc(Cl)c(N)nc1N`, 3.06%. `NC(=O)c1cnccn1`: the outcome was inactive. With `O=NN(CCCl)C(=O)NCCCl`, the “activation” value was -1.02%. `COc1ccc2nc(S(=O)Cc3ncc(C)c(OC)c3C)[nH]c2c1` (stereo not drawn): the “activation” value is -12.8%. For `NC[C@H](O)c1ccc(O)c(O)c1`, the “activation” value was -5.92%.
